# Test results: PubChem BioAssay (NCATS)
# “And” between values parts separate entries of the source, which are not always exact repeats. Identical values can stand only once. Values without a mark were called inactive. Inconclusive results are not listed. The source made the active and inactive calls. Unless noted, the call rests on the fitted dose curve; in most records, active means well fitted curve in either direction with a large enough effect (not every such curve was filed as active); inconclusive means small, poorly fitted or top-dose-only effect, or another doubt; inactive means flat fitted curve, though single readings scatter.
# Assays:
# [1] = AP1 Signaling Pathway (AID 357); conditions: ME-180 AP-1-bla reporter, EGF-induced, beta-lactamase ratio, 5 h; series mostly up to 17.2 µM;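 further: ME-180 reporter cells stimulated with EGF at its EC50 level; on the % scale 0 is the no-effect control and ±100 the full control effect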
# In short: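 Cells are seeded overnight, exposed to compound titrations and an EC50 level of EGF for 5 hours at 37 °C, then loaded with CCF4 dye for 2.5 hours. Beta-lactamase activity under the AP-1 element is read as a blue/green ratio.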
# [2] = NFAT Signaling Pathway (AID 444); conditions: Jurkat NFAT-bla M1, carbachol, beta-lactamase ratio, 5 h;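 further: carbachol stimulus at about its EC50 of 1 µM final; on the % scale 0 is the no-effect control and ±100 the full control effect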
# In short: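 Read-out: CCF4 FRET ratio (460 nm/530 nm) after 1 h RT dye loading, used for %activity and AC50 from titration series. Cells: Jurkat NFAT-β-lactamase/M1 line, treated with compound plus 1 uM carbachol for 5 h, 37 °C.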
# [3] = Stat Signaling Pathway (AID 446); conditions: ME-180 (cervical carcinoma) SIE beta-lactamase reporter, IL-6 stimulated, 5 h;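 further: ME-180 cervical cancer cells given 40 pM IL-6 alongside compound; SIE-controlled beta-lactamase reporter measured as 460/530 nm FRET emission ratio; on the % scale 0 is the no-effect control and ±100 the full control effect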
# In short: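 Compound effects on IL-6-induced STAT reporter activity were measured in ME-180 cells. After overnight culture, cells were co-treated with 40 pM IL-6 for 5 hrs before beta-lactamase substrate loading at room temperature.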
# [4] = target: Glucocorticoid receptor (Homo sapiens) (UniProt P04150); assay: GR-GFP Redistribution (AID 450;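 active means compounds whose dose series gives a full or clear partial fitted curve of increased nuclear translocation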; further: potency means the concentration at half of the fitted maximal effect); conditions: U2OS GR-GFP nuclear translocation, laser cytometry, 2 h
# Chain of Glucocorticoid receptor (Homo sapiens) (P04150 whole entry, looked up): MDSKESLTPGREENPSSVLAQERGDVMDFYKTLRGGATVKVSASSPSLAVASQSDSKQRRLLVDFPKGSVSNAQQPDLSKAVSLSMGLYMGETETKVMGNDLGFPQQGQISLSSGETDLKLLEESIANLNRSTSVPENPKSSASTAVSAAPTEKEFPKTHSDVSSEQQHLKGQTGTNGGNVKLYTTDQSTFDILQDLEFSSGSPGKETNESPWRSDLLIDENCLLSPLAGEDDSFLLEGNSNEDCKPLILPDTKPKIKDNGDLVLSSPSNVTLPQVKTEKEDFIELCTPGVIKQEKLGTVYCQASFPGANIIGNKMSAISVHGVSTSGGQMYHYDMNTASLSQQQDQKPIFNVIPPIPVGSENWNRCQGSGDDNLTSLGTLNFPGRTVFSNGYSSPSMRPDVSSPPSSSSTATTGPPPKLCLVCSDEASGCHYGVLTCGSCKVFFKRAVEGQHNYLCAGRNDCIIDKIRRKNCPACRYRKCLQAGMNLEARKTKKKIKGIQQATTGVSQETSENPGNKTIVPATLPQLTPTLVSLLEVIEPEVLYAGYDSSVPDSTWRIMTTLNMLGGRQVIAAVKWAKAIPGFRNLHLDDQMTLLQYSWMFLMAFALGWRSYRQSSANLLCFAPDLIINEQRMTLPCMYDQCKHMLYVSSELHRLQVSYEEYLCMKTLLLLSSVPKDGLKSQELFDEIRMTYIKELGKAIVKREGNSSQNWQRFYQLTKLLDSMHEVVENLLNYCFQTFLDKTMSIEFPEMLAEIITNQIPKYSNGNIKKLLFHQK
# [5] = Cell Viability - Jurkat (AID 426;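 active means dose-dependent loss of cell ATP signal giving a full or clear fitted curve, ranked by lower potency value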;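 further: potency means the concentration at half of the fitted maximal effect; cells exposed to compound for 40 hours at 37 °C before ATP read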); conditions: qHTS
# In short: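 Luminescent ATP read-out (CellTiter-Glo, 20 min at room temperature) after 40 hr compound exposure at 37 °C of Jurkat E6-1 cells, 5000/well. Decreased ATP taken as cytotoxicity; AC50 from standard Hill equation.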
# [6] = Cell Viability - BJ (AID 421; calls by dose curve;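 further: potency means the concentration at half of the fitted maximal effect; cells exposed to compound for 40 hours at 37 °C before readout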); conditions: BJ fibroblast viability, qHTS
# In short: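 Luminescent ATP signal (CellTiter-Glo, 20 min at room temperature) served as the read-out of viable BJ cells after 40 hours of compound treatment. Responses were scaled between DMSO and 100 uM tamoxifen, and AC50 values were obtained by Hill modeling.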
# [7] = Cell Viability - Hek293 (AID 427;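 active means compounds whose dose-response curve shows a full or clear partial loss of cell viability, called from curve shape rather than a numeric limit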;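 further: potency means the concentration at half of the fitted maximal effect; cells exposed to compound for 40 hours at 37 °C before reading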); conditions: qHTS
# In short: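 Luminescent ATP read-out (CellTiter-Glo, 20 min RT) after 40 hr compound exposure at 37 °C in complete medium. Signal normalized to DMSO (basal) and 100 uM tamoxifen (100% inhibition); concentration-response fitted with the standard Hill equation to give AC50.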
# [8] = Cell Viability - HepG2 (AID 433; calls by dose curve;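 further: potency means the concentration at half of the fitted maximal effect; potency for ATP loss meaning cytotoxicity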); conditions: qHTS
# In short: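 Cytotoxicity is scored as loss of intracellular ATP in HepG2 cells exposed to compounds for 40 h. Concentration-response curves, normalized to DMSO and 100 uM tamoxifen, give AC50 values.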
# [9] = Cell Viability - SK-N-SH (AID 435; calls by dose curve;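 further: potency means the concentration at half of the fitted maximal effect; compound exposure lasted 40 h at 37 °C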); conditions: SK-N-SH neuroblastoma cell viability qHTS
# Text: NIH Chemical Genomics Center [NCGC]
# NIH Molecular Libraries Screening Centers Network [MLSCN]
# National Institutes of Environmental Health Sciences [NIEHS]
# National Toxicology Program [NTP]
# We have developed a 1536-well cell-based assay for quantitative high throughput screening (qHTS) against a number of cell lines to determine in vitro cytotoxicity of small molecules. This particular assay uses the SK-N-SH cell line which is derived from human neuroblastoma.
# NCGC Assay Protocol Summary:
# The CellTiter-Glo luminescent cell viability assay (Promega) is a homogeneous method to measure the number of viable cells in culture. The end point readout of this assay is based on quantitation of intracellular ATP, an indicator of metabolic activity, using the luciferase reaction. Luciferase catalyzes the oxidation of beetle Luciferin to oxyluciferin and light in the presence of ATP. The luminescent signal is proportional to amount of ATP present.
# Using the CellTiter-Glo luminescent cell viability assay, the amount of cellular ATP was measured in the SK-N-SH cell line with complete culture medium following compound treatment for 40 hours. The assay was performed in opaque white Kalypsys 1536-well plates. In the screen, tamoxifen and doxorubicin were used as positive controls. Library compounds were measured for their ability to cause acute toxicity in the cell line, as reflected by a decrease in intracellular ATP levels, in a concentration-dependent manner. Data were normalized to the controls for basal activity (DMSO only) and 100% inhibition (100 uM tamoxifen). AC50 values were determined from concentration-response data modeled with the standard Hill equation.
# qHTS protocol fo CellTiter Glo SK-N-SH cellular assay
# [Step] [Parameter] [Value] [Description]
# 1. Reagent; 5 uL; 1500 SK-N-SH cells/well
# 2. Time; 5 hr; 37 °C incubation
# 4. Controls; 23 nL; Tamoxifen 0.34 uM to 100 uM & Doxorubicin 0.02 nM to 100 uM
# 5. Time; 40 hr; 37 °C incubation
# 6. Reagent; 5 uL; CellTiter Glo reagent
# 7. Time; 20 min; Room Temperature
# 8. Detection; Luminescence; Viewlux plate reader
# Keywords: cell viability, cytotoxicity, SK-N-SH cell line, luminescence, NTPHTS, NTPHTS_NCGC, NIEHS, EPA, DSSTox, MLSMR, MLSCN, NIH Roadmap, qHTS, NCGC
# [10] = target: Lysosomal acid glucosylceramidase (Homo sapiens) (UniProt P04062); assay: Glucocerebrosidase-p2 (AID 348; in the data active means potency below about 10 µM; further: potency means the concentration at half of the fitted maximal effect); conditions: purified GBA, blue fluorogenic substrate, 40 min
# Chain of Lysosomal acid glucosylceramidase (Homo sapiens) (P04062 whole entry, looked up): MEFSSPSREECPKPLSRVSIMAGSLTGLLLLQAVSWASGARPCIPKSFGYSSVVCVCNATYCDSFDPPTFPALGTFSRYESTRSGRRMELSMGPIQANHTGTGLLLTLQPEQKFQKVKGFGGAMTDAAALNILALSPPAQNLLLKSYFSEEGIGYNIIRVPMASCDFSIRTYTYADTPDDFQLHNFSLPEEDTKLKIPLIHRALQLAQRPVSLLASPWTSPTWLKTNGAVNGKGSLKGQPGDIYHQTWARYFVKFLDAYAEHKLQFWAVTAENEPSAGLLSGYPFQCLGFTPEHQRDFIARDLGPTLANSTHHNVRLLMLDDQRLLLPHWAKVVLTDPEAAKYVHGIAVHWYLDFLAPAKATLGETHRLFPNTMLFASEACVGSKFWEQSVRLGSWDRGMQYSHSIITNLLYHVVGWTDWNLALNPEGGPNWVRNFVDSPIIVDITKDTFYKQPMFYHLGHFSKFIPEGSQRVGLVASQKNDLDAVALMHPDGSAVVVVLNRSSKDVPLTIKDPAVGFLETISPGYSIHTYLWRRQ
# In short: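 Normal human glucocerebrosidase (0.2 nM) with blue fluorogenic substrate (80 uM final) in citrate/phosphate pH 5.9 with 10mM sodium taurocholate, 0.01% tween-20; 40 min RT, NaOH/glycine stop; fluorescence Ex 365/Em 440; AC50 from a titration from 0.6 nM upwards.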
smiles,measurement,setting,value
NCC1(CC(=O)O)CCCCC1,outcome,[1],inactive
same,"activity change, negative = inhibition",[2]; at 17.2 µM (top of the series),-5.52% and 10.6%
same,"activity change, negative = inhibition",[2]; at 38 µM (top of the series),3.24%
same,"activity, negative = inhibition",[3]; at 17.2 µM (top of the series),-0.102% and 1.2%
same,"activity, negative = inhibition",[3]; at 38 µM (top of the series),-12.4%
same,Potency,[4],> 46 µM and > 20.6 µM
CC(=O)[C@H]1CC[C@H]2[C@@H]3CC[C@H]4C[C@H](O)CC[C@]4(C)[C@H]3C(=O)C[C@]12C,outcome,[1],inactive
same,"activity change, negative = inhibition",[2]; at 17.2 µM (top of the series),-29.1%
same,"activity, negative = inhibition",[3]; at 17.2 µM (top of the series),-6.19%
CC[C@@H](CO)NC(=O)[C@@H]1C=C2c3cccc4c3c(cn4C)C[C@H]2N(C)C1,outcome,[1],inactive
same,"activity change, negative = inhibition",[2]; at 17.2 µM (top of the series),-12.8%
N#CC(C#N)=Cc1ccc(O)c(O)c1,outcome,[1],inactive
same,"activity change, negative = inhibition",[2]; at 38 µM (top of the series),-13.6%
same,"activity, negative = inhibition",[3]; at 38 µM (top of the series),-24.2%
Nc1ccncc1,outcome,[1],inactive
same,"activity change, negative = inhibition",[2]; at 38 µM (top of the series),-3.97%
same,"activity, negative = inhibition",[3]; at 38 µM (top of the series),18.2%
Clc1ccc(COC(Cn2ccnc2)c2ccc(Cl)cc2Cl)cc1 (centres undefined),outcome,[1],inactive
same,Potency,[5],81.7 µM (active)
same,"activity, negative = inhibition",[3]; at 17.2 µM (top of the series),-23%
same,Potency,[4],> 20.6 µM
CC[N+]1(C)CCCC(OC(=O)C(O)(c2ccccc2)c2ccccc2)C1 (centres undefined),outcome,[1],inactive
same,"activity change, negative = inhibition",[2]; at 17.2 µM (top of the series),-75.8% (active)
same,"activity, negative = inhibition",[3]; at 17.2 µM (top of the series),-1.5%
same,Potency,[4],> 20.6 µM
O=C1CC[C@@]2(O)[C@H]3Cc4ccc(O)c5c4[C@@]2(CCN3CC2CC2)[C@H]1O5,outcome,[1],inactive
same,"activity change, negative = inhibition",[2]; at 17.2 µM (top of the series),1.18%
same,"activity, negative = inhibition",[3]; at 17.2 µM (top of the series),2.9%
CCCN1CCC[C@@H]2Cc3[nH]ncc3C[C@H]21,outcome,[1],inactive
same,"activity change, negative = inhibition",[2]; at 17.2 µM (top of the series),24.4%
same,"activity change, negative = inhibition",[2]; at 38 µM (top of the series),7.41% and -8.14%
same,"activity, negative = inhibition",[3]; at 17.2 µM (top of the series),8.2%
same,"activity, negative = inhibition",[3]; at 38 µM (top of the series),-2.11% and 14.3%
same,Potency,[4],> 46 µM and > 20.6 µM
O=P1(NCCCl)OCCCN1CCCl (centres undefined),outcome,[1],inactive
same,"activity change, negative = inhibition",[2]; at 17.2 µM (top of the series),-9.45%
same,"activity, negative = inhibition",[3]; at 17.2 µM (top of the series),-3.9%
same,Potency,[4],> 20.6 µM
CNCC(O)c1ccc(O)cc1 (centres undefined),outcome,[1],inactive
same,Potency,[6],> 92 µM
same,Potency,[5],> 92 µM
same,Potency,[7],> 92 µM
same,Potency,[8],> 92 µM
same,Potency,[9],> 92 µM
same,"activity change, negative = inhibition",[2]; at 17.2 µM (top of the series),19.4%
same,"activity, negative = inhibition",[3]; at 17.2 µM (top of the series),14.9%
same,Potency,[4],> 20.6 µM
Oc1cccc2cccnc12,Potency,[10],> 11.4 µM
same,Potency,[6],> 92 µM
same,Potency,[9],24.4 µM (active) and 28.1 µM (active)
same,"activity change, negative = inhibition",[2]; at 7.69 µM (top of the series),3.84%
same,"activity, negative = inhibition",[3]; at 7.69 µM (top of the series),-1.23%
Cc1ccc(S(=O)(=O)N[C@@H](CCCCN)C(=O)CCl)cc1,outcome,[1],inactive
same,"activity change, negative = inhibition",[2]; at 38 µM (top of the series),-22.6%
same,"activity, negative = inhibition",[3]; at 38 µM (top of the series),-67% (active)
same,Potency,[4],> 46 µM
Cc1cccc(C)c1NC1=NCCCS1,outcome,[1],inactive
same,"activity change, negative = inhibition",[2]; at 38 µM (top of the series),-14.8%
same,"activity, negative = inhibition",[3]; at 17.2 µM (top of the series),3.23%
same,"activity, negative = inhibition",[3]; at 38 µM (top of the series),9.43%
N[C@@H]1C[C@H]1c1ccccc1,outcome,[1],inactive
same,"activity change, negative = inhibition",[2]; at 38 µM (top of the series),-3.2%
same,"activity, negative = inhibition",[3]; at 38 µM (top of the series),20.3%
CCn1cc(C(=O)O)c(=O)c2ccc(C)nc21,outcome,[1],inactive
same,"activity change, negative = inhibition",[2]; at 17.2 µM (top of the series),-8.77% and -6.5%
same,"activity change, negative = inhibition",[2]; at 38 µM (top of the series),12.2%
same,"activity, negative = inhibition",[3]; at 17.2 µM (top of the series),10.7% and -2.6%
same,"activity, negative = inhibition",[3]; at 38 µM (top of the series),-7%
CCCN1CCC[C@@H]2Cc3nc(N)ncc3C[C@H]21,outcome,[1],inactive
same,"activity change, negative = inhibition",[2]; at 38 µM (top of the series),-3.63%
same,"activity, negative = inhibition",[3]; at 38 µM (top of the series),-19.8%
COc1ccc(Cc2nccc3cc(OC)c(OC)cc23)cc1OC,outcome,[1],inactive
same,"activity change, negative = inhibition",[2]; at 17.2 µM (top of the series),-29.4%
same,"activity, negative = inhibition",[3]; at 17.2 µM (top of the series),-7.28%
same,"activity, negative = inhibition",[3]; at 38 µM (top of the series),-33.5%
Cc1ncc(CNC(=O)N(CCCl)N=O)c(N)n1,outcome,[1],inactive
same,"activity change, negative = inhibition",[2]; at 38 µM (top of the series),3.51%
same,"activity, negative = inhibition",[3]; at 38 µM (top of the series),-6.98%
same,Potency,[4],> 46 µM
NN=C(N)N,outcome,[1],inactive
same,"activity change, negative = inhibition",[2]; at 38 µM (top of the series),2.99% and 1.19%
same,"activity, negative = inhibition",[3]; at 38 µM (top of the series),13% and 15.8%
CN1C[C@H](CNC(=O)OCc2ccccc2)C[C@@H]2c3cccc4c3c(cn4C)C[C@H]21,outcome,[1],inactive
same,"activity change, negative = inhibition",[2]; at 17.2 µM (top of the series),11.1%
same,"activity, negative = inhibition",[3]; at 17.2 µM (top of the series),-8.15%
COc1ccccc1N1CCNCC1,outcome,[1],inactive
same,"activity change, negative = inhibition",[2]; at 38 µM (top of the series),-22.1%
same,"activity, negative = inhibition",[3]; at 38 µM (top of the series),16.4%
same,Potency,[4],> 46 µM
